Test results as given in ChEMBL document CHEMBL4513156, “CO-ADD screening of NCPRI (Romania) compounds”.
Potency and affinity values are given separately.

Tests used:
Staphylococcus aureus = conditions: Concentration 32 ug.mL-1; ASSAY_TEST Inhibition of Bacterial Growth; detection method Absorption (OD600); MEDIA CAMHB; plate type 384well; NBS; CORNING #3640; time 18 hr
Escherichia coli = conditions: Concentration 32 ug.mL-1; ASSAY_TEST Inhibition of Bacterial Growth; detection method Absorption (OD600); MEDIA CAMHB; plate type 384well; NBS; CORNING #3640; time 18 hr

SMILES	Inhibition (Staphylococcus aureus)	Inhibition (Escherichia coli)
O=C(NNC(=O)c1ccc([N+](=O)[O-])cc1C(=O)O)c1ccncc1	30.83%	15.66%
O=C(N/N=C1/C[C@@H]2[C@@H](C(=O)O)[C@H]1C[C@H]2Cl)c1ccncc1	32.79%	18%
O=C(N/N=C1/C[C@@H]2[C@H](COC(c3ccccc3)(c3ccccc3)c3ccccc3)C[C@H](COC(c3ccccc3)(c3ccccc3)c3ccccc3)[C@@H]2C1)c1ccncc1	-0.42%	11.41%
O=C(N/N=C1\C[C@@H]2[C@@H](CO)[C@H]1C[C@H]2Cl)c1ccncc1	26.12%	15.81%
O=C(N/N=C1/C[C@H]2[C@H](CO)[C@@H]1C[C@@H]2Cl)c1ccncc1	26.26%	16.12%
CC(C)(C)[Si](C)(C)OCC1C2C[C@H]3C1[C@@H]3/C2=N/NC(=O)c1ccncc1 (stereo partly drawn)	14.57%	8.28%
O=C(N/N=C/[C@@H]1C[C@H](CO)[C@@H]2CCC[C@@H]21)c1ccncc1	23.56%	14.61%
O=C(N/N=C/C[C@@H]1[C@@H](/C=N/NC(=O)c2ccncc2)[C@H](O)C[C@@H]1O)c1ccncc1	16.7%	6.29%
NNC(=O)c1ccncc1 [ISONIAZID]	27.38%	20.51%
